High-throughput results (PubChem BioAssay)
In the library only some 9.2% were active in any assay of this set; here they are far more common.
FLuc counter: qHTS profiling assay for firefly luciferase inhibitor/activator using purifed enzyme and Km concentrations of substrates (counterscreen for miR-21 project); Potency, µM (doses to about 57.5 µM), for inactives: at the top dose activity change, negative = inhibition, usual class: inhibitors; Luciferin 4-monooxygenase (Photinus pyralis), P08659; hit rate 6.9% among 360,000; AID 588342, 2011; purified FLuc, Km substrates, luminescence inhibition;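 note: plate controls were vehicle for no effect and reference inhibitor for full effect; nearly all actives have a fitted effect of over 55% in size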
Target sequence (P08659 whole entry, looked up): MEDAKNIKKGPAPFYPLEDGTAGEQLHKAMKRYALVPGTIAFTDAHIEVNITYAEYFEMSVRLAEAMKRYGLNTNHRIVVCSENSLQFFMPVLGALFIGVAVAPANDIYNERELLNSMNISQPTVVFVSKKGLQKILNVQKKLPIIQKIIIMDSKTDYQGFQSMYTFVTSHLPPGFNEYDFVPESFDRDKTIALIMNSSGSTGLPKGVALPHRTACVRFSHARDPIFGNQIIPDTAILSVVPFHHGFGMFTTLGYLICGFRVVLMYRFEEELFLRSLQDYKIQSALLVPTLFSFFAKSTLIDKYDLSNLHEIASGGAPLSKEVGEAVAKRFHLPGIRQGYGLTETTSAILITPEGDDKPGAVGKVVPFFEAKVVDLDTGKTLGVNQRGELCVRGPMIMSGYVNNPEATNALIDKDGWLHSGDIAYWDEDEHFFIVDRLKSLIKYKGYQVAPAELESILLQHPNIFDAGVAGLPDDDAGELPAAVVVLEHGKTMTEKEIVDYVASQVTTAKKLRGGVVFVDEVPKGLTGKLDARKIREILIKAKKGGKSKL
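Purified P. pyralis luciferase, 10 nM final, with Km-level 10 uM D-luciferin and 10 uM ATP in 50 mM Tris acetate pH 7.5, 10 mM Mg acetate, 0.01% Tween-20, 0.05% BSA; 6-point qHTS titration about 60 µM downward; luminescence read.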
Rab9 prom act: qHTS Assay for Rab9 Promoter Activators | AID 485297, 2010 | Huh7 Rab9 promoter-luciferase reporter, luminescence, 24 h | hit rate 2.8% among 320,000 | Potency, µM (top dose mostly 9.22 µM), inactives show top-dose activation, negative = inhibition, usual class: activators; note: % of control where 0% means no effect; nearly all actives have a fitted effect of over 60% in size
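Luciferase signal after 10 min detection reagent at ambient indicates Rab9 promoter upregulation; stably transfected Huh7 cells were treated 24 h with compound in DMSO at 37 °C, 5% CO2.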
SMN2 splice enh: qHTS Assay for Enhancers of SMN2 Splice Variant Expression. HEK293 SMN2-luciferase splicing reporter, luminescence, 30-36 h. AID 1458, 2008. Potency, µM (highest dose often 46.1 µM), inactives show top-dose activity change, positive = activation, usual class: activators. hit rate 2.8% among 210,000; note: % of control where 0% means no effect; nearly all actives have a fitted effect of over 55% in size
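qHTS luciferase splicing reporter: luminescence rises when SMN2 exon 7 is included in transfected HEK293 cells. Compound exposure lasted 30-36 h at 37C, with 4.5 mM final sodium butyrate as control, followed by a ONE-Glo read.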
NPC1 promoter act: qHTS Assay for NPC1 Promoter Activators. hit rate 2.4% among 320,000. Huh7 NPC1 promoter luciferase reporter, 24 h. Potency, µM (series often up to 9.22 µM), for the others: at the highest dose activation, actives largely listed as activators; note: % of control where 0% means no effect; nearly all actives have a fitted effect of over 60% in size
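Cells: Huh7 expressing luciferase under the NPC1 promoter, 1500/well. Seeded 2 h, compound added, incubated 24 h at 37 °C. Luciferase reagent, 10 min ambient, then luminescence.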
ELG1 genotox: qHTS screen for small molecules that induce genotoxicity in human embryonic kidney (HEK293T) cells expressing luciferase-tagged ELG1; HEK293T ELG1-luciferase reporter, luminescence, 16 h; Potency, µM (titrated, usually from 46 µM), without a hit: at the top dose activity change, positive = activation, most hits filed as activators; hit rate 1.3% among 330,000; note: % of control where 0% means no effect; nearly all actives have a fitted effect of over 60% in size
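Luminescence read-out: rising ELG1-luciferase signal, reflecting elevated ELG1 protein under genetic stress, flags genotoxic compounds. Cells were treated for 16 hr at 37 °C before ONE-Glo detection.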
ELG1 DNA repair: qHTS screen for small molecules that inhibit ELG1-dependent DNA repair in human embryonic kidney (HEK293T) cells expressing luciferase-tagged ELG1; hit rate 2.3% among 330,000; Potency, µM (titrated, usually from 46.1 µM), inactives show at the top dose activity change, negative = inhibition, actives largely listed as inhibitors; HEK293T ELG1-luciferase reporter, luminescence, 16 h; DNA damage induced by 5-fluorouridine; AID 504467, 2011; note: % is set by controls: 0 for no effect and ±100 for the full control effect; nearly all actives have a fitted effect of over 55% in size
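HEK293T cells expressing luciferase-tagged ELG1 (2,000/well) received 5-Fluorouridine plus compound or DMSO for 16 hr at 37 °C. Luciferase was read by ONE-Glo luminescence after 30 min at room temperature.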
The depositor's hits bear a star; ? = inconclusive; . = not tested or not shown. Calls come from the whole dose curve; as a rule, active = well fitted curve in the direction sought with a large enough effect; inconclusive = small, poorly fitted or top-dose-only effect, or another doubt; inactive = no such curve, though single readings can be large; an effect the other way counts as inactive or inconclusive. Potency is the fitted concentration of half-maximal effect.

SMILES	FLuc counter	Rab9 prom act	SMN2 splice enh	NPC1 promoter act	ELG1 genotox	ELG1 DNA repair
O=C(O)c1cccc(NC(=O)c2ccccc2NC(=O)c2cccc([N+](=O)[O-])c2)c1	?	2%	.	0%	-1%	0%
Cc1ccc(SCCN2CCN(CCc3ccccc3)CCC2=O)cc1	-2%	-3%	.	-3%	1%	11%
O=C(N/N=C\c1c(O)ccc2ccccc12)c1ccc(O)cc1	12µM*	3%	.	-41%	23%	-16%
CN(C1CCCCC1)S(=O)(=O)c1ccc(S(=O)(=O)N2CCN(C(=O)c3ccccc3F)CC2)cc1	-1%	-4%	-30%	1%	-6%	18µM*
CCOc1ccc(CNC(=O)c2cccc(NC(=O)N3CCSc4ncccc43)c2)cc1	3%	.	.	.	.	.
Cc1csc(NC(=O)c2ccc(C)c([N+](=O)[O-])c2)n1	1.1µM*	1.1µM*	3.5µM*	2µM*	?	?
COc1cc(/C=C2\SC(=O)N(CCNC(=O)c3c(C)noc3C)C2=O)cc(OC)c1OC	.	.	.	.	-1%	18µM*
CC1CC1C(=O)OCC(=O)Nc1cccc(Br)c1 (stereo not drawn)	?	0%	.	0%	2%	17%
Cc1[nH]c2ccccc2c1/C=C/c1cc[n+](C)cc1	2%	-43%	-26%	-36%	-22%	-4%
N#C/C(=C\c1cc2ccccc2nc1N1CCCCC1)C(N)=O	-1%	4%	1%	-1%	2%	-9%
Cc1cc(S(=O)(=O)N2CCOCC2)ccc1OCC(=O)NCCCn1ccnc1	3%	0%	.	-3%	2%	?
O=c1cc(O)c2sc3nc4c(c(C(F)(F)F)c3c2[nH]1)CCCCC4	17µM*	5%	.	-2%	2%	16%
CC(C)(C)NC(=O)C(=O)N/N=C/c1cccs1	15µM*	1.8µM*	?	?	?	?
O=C(Nc1ccc(OC(F)(F)F)cc1)c1n[nH]c(Cn2cncn2)n1	12µM*	0%	3%	-2%	2%	2%
O=C(CCl)Nc1cccc(Oc2ccccc2)c1	17µM*	-3%	-29%	-27%	-1%	-19%
COc1ccc(OCC(=O)Nc2sc3c(c2C(=O)NCC2CCCO2)CCC3)cc1 (stereo not drawn)	-9%	-4%	-19%	0%	0%	16µM*
Cc1cc(S(=O)(=O)Nc2cccc(C(=O)O)c2)c(C)c(S(=O)(=O)c2ccccc2)c1	?	.	-3%	.	.	.
Cc1ccc(NC(=O)c2cc(-c3ccco3)nc3ccccc23)cc1S(=O)(=O)N1CCOCC1	?	-4%	4%	-11%	-11%	?
Fc1ccccc1Nc1ncnc2c1nc1n2CCCCC1	12µM*	.	.	.	.	.
CCc1noc(C)c1C(=O)Nc1nc2ccc(S(C)(=O)=O)cc2s1	2.4µM*	4%	.	22%	15%	?
CCOC(=O)N1CCN(C(=O)CSc2nnc(-c3cc(OC)cc(OC)c3)o2)CC1	2%	0%	?	0%	-20%	?
O=C(NNC(=O)C1CCCN(c2ncccn2)C1)c1ccncc1 (stereo not drawn)	1%	-3%	-13%	1%	-2%	-5%
CC1(C)Cc2ccccc2-c2nnc(-c3ccccc3)n21	-16%	0%	-15%	-3%	-7%	-7%
C=CCn1c(C)cc(C(=O)COc2ccc(N(C)S(=O)(=O)c3ccc(NC(C)=O)cc3)cc2)c1C	.	.	.	.	-6%	?
Cc1cc(=O)[nH]c(N/N=C/c2ccc(-c3ccc(F)cc3)o2)n1	6µM*	?	.	26%	9%	?
SMILES	FLuc counter	Rab9 prom act	SMN2 splice enh	NPC1 promoter act	ELG1 genotox	ELG1 DNA repair
O=C(/C=C/c1ccc(Cl)cc1Cl)n1cccn1	3.8µM*	-1%	15%	-1%	16%	11%
COc1cccc(C(=O)Nc2nc(-c3nnn(-c4cccc(Cl)c4C)c3C)ns2)c1	12µM*	.	.	.	.	.
Cc1cc(C)nc(N/N=C/C=C/c2ccccc2)n1	?	7%	1%	-2%	1%	?
COc1cc(-c2nnc(-c3cccs3)o2)cc(OC)c1OC	-1%	6%	?	5%	6%	?
CCN(CC)S(=O)(=O)c1cc(NC(=O)C(CC(C)C)NC(N)=O)ccc1C (stereo not drawn)	1%	-2%	-17%	-5%	-7%	-11%
COc1ccc(N(CC(=O)Nc2nccs2)S(=O)(=O)c2c(C)[nH]c(=O)[nH]c2=O)cc1	-12%	13%	16%	-2%	-6%	7%
Cc1cc2cc(CNC(=O)Nc3ccccc3)ccc2[nH]1	19µM*	?	?	?	?	?
CCOC(=O)c1cc(CC)sc1NC(=O)c1cc(OCC)c(OCC)c(OCC)c1	3%	-4%	-18%	-1%	-2%	-7%
CN1CCN(CCC(=O)Nc2cccc(Br)c2)CC1	4%	-3%	.	-1%	1%	-12%
COc1ccc(S(=O)(=O)NCc2nc3nc(C)cc(C)n3n2)cc1OC	0%	2%	10%	-6%	7%	-4%
Cn1ccnc1SCc1cn2ccccc2n1	17µM*	3.2µM*	?	3.2µM*	?	?
CC(C)(C)C(=O)CSc1ncnc2c1cnn2-c1ccccc1	1.2µM*	0.63µM*	.	0.71µM*	?	?
O=C(CSc1nnc(CCCOc2ccc(Cl)cc2Cl)o1)Nc1ccc(C(=O)O)cc1	5.4µM*	-6%	9%	1%	4%	14%
COc1ccc(N(C)S(=O)(=O)c2cccc(C(=O)Nc3ccc4c(c3)OCCO4)c2)cc1	-9%	-8%	9%	0%	-13%	?
Cc1sc(NC(=O)C2CCCCC2C(=O)O)c(C(N)=O)c1-c1ccccc1 (stereo not drawn)	3.4µM*	3.5µM*	-24%	1.6µM*	?	?
N/C(=N\OC(=O)c1csnn1)c1ccc(C(F)(F)F)cc1	19µM*	?	.	?	13%	?
COc1ccc(CCN(/C=C2\Sc3ccccc3C2=O)C(C)=O)cc1OC	27µM*	-3%	.	-5%	0%	?
COc1ccc(C(=O)/C(C#N)=N/Nc2ccc([N+](=O)[O-])cc2)cc1	-19%	-52%	-69%	-37%	-14%	1.3µM*
Cc1ccc(OC(=O)c2sc3ncn(C)c(=O)c3c2C)cc1	?	2.8µM*	17%	2.8µM*	14%	?
CS(=O)(=O)N1CCN(C(=O)c2cc(-c3cccs3)nc3ccccc23)CC1	?	6%	1%	3%	-1%	16µM*
Cc1ccc(-c2csc(C(C#N)=C3CCCC3)n2)cc1	2.7µM*	4.5µM*	18µM*	3.2µM*	?	?
